{
  "source": "PubChem BioAssay AID1259343",
  "about": "(VanderVen Lab, College of Veterinary Medicine, Cornell …, 2017)",
  "note": "The campaign covered roughly 6,200 compounds. About 2,900 (47%) were called active. Cut-off read from the data, not from the text of the source: active = inhibition above about 50%; inactive = the rest. So high a share suggests a set chosen from earlier hits. Some of the results follow.",
  "data": [
    {"assay": "Mycobacterium tuberculosis growth inhibition, primary screen (AID 1259343)", "details": "inhibition: at 10 µM, hits give high values; outcome: 10 uM", "values": [
      {"smiles": "Cc1ccc(CC2CCCN(c3cn[nH]c(=O)c3Cl)C2)cc1", "note": "(stereo not drawn)", "inhibition": "41.4% (inactive)"},
      {"smiles": "CC(Oc1ccc(Cl)cc1Cl)c1nc(-c2ccncc2)no1", "note": "(stereo not drawn)", "inhibition": "43.3% (inactive)"},
      {"smiles": "Cc1ccc(C)c(-n2nnnc2SCCCC(=O)c2cccs2)c1", "inhibition": "-43% (inactive)"},
      {"smiles": "Cc1cccc(OCC(O)Cn2cnc3ccc(Cl)cc3c2=O)c1", "note": "(stereo not drawn)", "inhibition": "86.5% (active)"},
      {"smiles": "Cc1ccc(Cc2nc(N3CCNCC3)c3c(C)nn(-c4ccccc4)c3n2)cc1", "inhibition": "92.7% (active)"},
      {"smiles": "Cc1cc(NC(=O)C2c3ccccc3Oc3ccccc32)n(-c2nc3c(c(=O)[nH]2)CCC3)n1", "inhibition": "-27.3% (inactive)"},
      {"smiles": "CCOc1ccc(-c2ccc(=O)n(Cc3ccccc3)n2)cc1", "inhibition": "41.1% (inactive)"},
      {"smiles": "O=C(OC1CCCC1)c1ccc(NC(=O)C2COCCO2)cc1", "note": "(stereo not drawn)", "inhibition": "84.8% (active)"},
      {"smiles": "Cc1ccc(NCc2nsc(N(C)C)n2)c(F)c1", "inhibition": "51% (active)"},
      {"smiles": "c1coc(-c2nnc(SCc3nnc(-c4cccs4)o3)o2)c1", "inhibition": "-25.9% (inactive)"},
      {"smiles": "O=S(=O)(Nc1c(F)cccc1Br)c1cc(Cl)cc(Cl)c1", "inhibition": "87.1% (active)"},
      {"smiles": "COc1ccc(-c2cn3c(C(=O)Nc4nccs4)csc3n2)cc1", "inhibition": "10.8% (inactive)"},
      {"smiles": "CCOC(=O)c1cc(-c2ccccc2)sc1NC(=O)CC(=O)OC", "inhibition": "81% (active)"},
      {"smiles": "CC(C)=CCCC(C)CCNCCc1ccco1", "note": "(stereo not drawn)", "inhibition": "-15% (inactive)"},
      {"smiles": "C/C=C/c1c(F)c(F)c(Oc2ccc(C=O)cc2)c(F)c1F", "inhibition": "88.6% (active)"},
      {"smiles": "O=C1NC(=O)C(=Cc2cccs2)S1", "inhibition": "42.2% (inactive)"},
      {"smiles": "Cc1cc(N)n(CC(=O)NCCn2c(C)cc3ccccc32)n1", "inhibition": "-1.16% (inactive)"},
      {"smiles": "COC(=O)c1ccc2c(c1)S(=O)(=O)N(C1CCCCC1C)C2=O", "note": "(stereo not drawn)", "inhibition": "81.4% (active)"},
      {"smiles": "CC(C)CCCC(C)Nc1ncnc2sccc12", "note": "(stereo not drawn)", "inhibition": "60.5% (active)"},
      {"smiles": "COc1cccc(Nc2ccc3c(-c4ccccc4)noc3n2)c1OC", "inhibition": "70.1% (active)"},
      {"smiles": "COc1ccc(C(C)NC(=O)c2ccco2)cc1F", "note": "(stereo not drawn)", "inhibition": "15.9% (inactive)"},
      {"smiles": "Cc1cc(C(=O)N2CCCC(C(=O)c3ccc(-c4ccccc4)cc3)C2)no1", "note": "(stereo not drawn)", "inhibition": "79.4% (active)"},
      {"smiles": "CCN=c1scc(-c2ccc3c(c2)OCCO3)n1N=Cc1cc(C)ccc1C", "inhibition": "87.5% (active)"},
      {"smiles": "O=S(=O)(Nc1ccc(F)c(Cl)c1)c1ccc(Cl)cc1F", "inhibition": "66.8% (active)"},
      {"smiles": "O=C(Nc1ccccc1)c1cccn(OCc2ccccc2F)c1=O", "inhibition": "32.1% (inactive)"},
      {"smiles": "O=C(c1cnn2cccnc12)N1CCOc2ccc(C(O)C(c3ccccc3)c3ccccc3)cc2C1", "note": "(stereo not drawn)", "inhibition": "-21.2% (inactive)"},
      {"smiles": "CC1CCc2sc(-c3nn(CN4CCN(c5cnccn5)CC4)c(=S)o3)cc2C1", "note": "(stereo not drawn)", "inhibition": "95.3% (active)"},
      {"smiles": "Cc1ccc(OCc2nc(CC(=O)N(C)CC3CCCCC3)cs2)cc1", "inhibition": "79.4% (active)"},
      {"smiles": "Cc1cc(NC(=O)Cc2cc(-c3cc4ccccc4o3)on2)no1", "inhibition": "-32.2% (inactive)"},
      {"smiles": "c1ccc(COC2CCCN(Cc3nc(CC4CC4)no3)C2)cc1", "note": "(stereo not drawn)", "inhibition": "58.5% (active)"},
      {"smiles": "CC1(CCc2ccccc2)CCN(c2cn[nH]c(=O)c2Cl)C1", "note": "(stereo not drawn)", "inhibition": "71.2% (active)"},
      {"smiles": "CN(CCNc1ccc2c(c1)C(=O)CCC2)c1ccccc1", "inhibition": "75.6% (active)"},
      {"smiles": "Cc1ccc(S(=O)(=O)Nc2ccc(Cl)c(C#N)c2)cc1", "inhibition": "-29.9% (inactive)"},
      {"smiles": "COc1ccc(N=C2SCCN2CC(=O)c2ccc(Cl)cc2)cc1", "inhibition": "-4.26% (inactive)"},
      {"smiles": "CCOc1ccc(OCCCOc2cccc(C)c2C)cc1", "inhibition": "73.5% (active)"},
      {"smiles": "Cc1cc(NC(=O)c2cc(CC(C)C)on2)no1", "inhibition": "47.4% (inactive)"},
      {"smiles": "N#CSc1ccc(NS(=O)(=O)c2ccc(Cl)cc2)c(Cl)c1", "inhibition": "79.8% (active)"},
      {"smiles": "CN(Cc1ccccc1)c1ncnc(Oc2ccc3c(c2)OCO3)c1N", "inhibition": "28% (inactive)"},
      {"smiles": "OCc1cc(-c2cc3ccccc3o2)on1", "inhibition": "8.03% (inactive)"},
      {"smiles": "Cc1ccc(NCc2ccc(C(=O)NCC3(CO)CCC3)cc2)cc1", "inhibition": "43.9% (inactive)"},
      {"smiles": "N#Cc1ccc(Nc2ccc(N3CCCC3)c(F)c2)nc1", "inhibition": "48.8% (inactive)"},
      {"smiles": "CCNc1nc(C(=O)N(C)Cc2ccc(Br)o2)cs1", "inhibition": "8.37% (inactive)"},
      {"smiles": "COCc1ccccc1CNC(=O)CN1CCC(C)Sc2ccccc21", "note": "(stereo not drawn)", "inhibition": "-20.7% (inactive)"},
      {"smiles": "CC(NC(=O)COc1ccc(C(F)(F)F)cc1)c1cccc(F)c1", "note": "(stereo not drawn)", "inhibition": "9.32% (inactive)"},
      {"smiles": "CC(C)(C)c1ccc(OCc2ccc(C(=O)OCC#N)cc2)cc1", "inhibition": "-2.26% (inactive)"},
      {"smiles": "C=CCOc1ccc(C2c3c(oc4ccc(C)cc4c3=O)C(=O)N2c2nccs2)cc1", "note": "(stereo not drawn)", "inhibition": "-15.9% (inactive)"},
      {"smiles": "O=C(NC1=NCCS1)c1sc2cc(F)ccc2c1Cl", "inhibition": "5.48% (inactive)"},
      {"smiles": "Cc1nc(N2CCNC(=O)C2)c2c(CC(C)C)csc2n1", "inhibition": "-15.6% (inactive)"},
      {"smiles": "CCC(C)(C)C1CCC2(CC1)NCCc1c2[nH]c2ccccc12", "note": "(stereo not drawn)", "inhibition": "0.19% (inactive)"},
      {"smiles": "c1ccc2[nH]c(CCC3CCCCC3)nc2c1", "inhibition": "-43.3% (inactive)"},
      {"smiles": "CC(C)(C(=O)Nc1ccc(F)cc1)c1ccc2c(c1)OCCO2", "inhibition": "57.4% (active)"},
      {"smiles": "COc1ccc2c(=O)c3c(=O)n(-c4ccccc4)c(C)nc3oc2c1", "inhibition": "12.6% (inactive)"},
      {"smiles": "CCOc1ccc(C2CC(c3ccc(F)cc3)=NN2C(=O)CN(C)C2CCCCC2)cc1", "note": "(stereo not drawn)", "inhibition": "-49.7% (inactive)"},
      {"smiles": "CN=c1scc(-c2cc(Cl)ccc2Cl)n1N=Cc1ccc(O)cc1O", "inhibition": "65.9% (active)"},
      {"smiles": "Cc1ccc(NC(=O)CCC2CCCO2)cc1Cl", "note": "(stereo not drawn)", "inhibition": "96.2% (active)"},
      {"smiles": "O=[N+]([O-])c1nn(-c2ccc3c(c2)OCCO3)n(O)c1=NC1CCCCCC1", "inhibition": "62.8% (active)"},
      {"smiles": "O=C1C=C(O)c2ccccc2C1=O", "inhibition": "53.8% (active)"},
      {"smiles": "O=C(CSc1nnc(C23CC4CC(CC(C4)C2)C3)o1)N1CCCC1", "inhibition": "45.1% (inactive)"},
      {"smiles": "NC(=O)c1ccccc1OCc1ccccc1C(F)(F)F", "inhibition": "42.9% (inactive)"},
      {"smiles": "CSC(Nc1ccc(Br)cc1)=C(C#N)C#N", "inhibition": "101% (active)"},
      {"smiles": "CCCc1cc(=O)[nH]c(-n2nc(C)cc2NC(=O)c2ccccc2)n1", "inhibition": "101% (active)"},
      {"smiles": "NC(=O)C1CN(C2CCCCc3ccccc32)CCO1", "note": "(stereo not drawn)", "inhibition": "49.4% (inactive)"},
      {"smiles": "Cc1cc(NC(=O)c2ccccc2)n(-c2nc(C)c(C)c(=O)[nH]2)n1", "inhibition": "-21.2% (inactive)"},
      {"smiles": "CCCc1ccc(C(O)c2ncc(-c3ccccc3F)[nH]2)cc1", "note": "(stereo not drawn)", "inhibition": "21.1% (inactive)"},
      {"smiles": "O=C(CCl)N1CCN(Cc2c(F)cccc2Cl)CC1", "inhibition": "66.2% (active)"},
      {"smiles": "O=C(NC1(c2ccccc2)CC1)c1cc(COc2cccc(C(F)(F)F)c2)on1", "inhibition": "88.1% (active)"},
      {"smiles": "Fc1ccc(C2=CC(c3ccc4c(c3)OCO4)n3nc(C(F)(F)F)nc3N2)cc1", "note": "(stereo not drawn)", "inhibition": "74.3% (active)"},
      {"smiles": "c1ccc2c(NCCNc3ncnc4ccccc34)cccc2c1", "inhibition": "69.3% (active)"}
    ]}
  ]
}
